Screening data from PubChem BioAssay.
PNC assembly inh = inhibitors of perinucleolar compartment assembly. PC3M PTB-GFP, PNC prevalence imaging, 16 h; hits give low values. activity change (PNC), negative = inhibition, % at 10 µM. actives 3.1% (n = 140,000);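 active = readout at or below -70, meaning at least 70% loss of cells showing the perinucleolar compartment, a nuclear body marking cancer cells; inconclusive = readout between -30 and a set limit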;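 note: plate controls were DMSO wells for no effect and camptothecin positive control wells for full effect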
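PC3M cells stably expressing PTB-GFP, 750–1000 cells/well, treated 16 h at 37 °C with compound (23 nl of library stock), in duplicate. After paraformaldehyde fixation and Hoechst stain, imaged at 20x; PNC prevalence scored by image analysis.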
IMPase cell inh = membrane-permeable compound that blocks inositol monophosphatase; 120,000 tested, under 10 active; AID 901; CHO-M1 cells, IP1 accumulation, HTRF TR-FRET ratio; inhibition (IP1 accumulation), % at 46.1 µM; active = well fitted curve in the direction sought with a large enough effect in the signal ratio, not every such curve was filed as active; inconclusive = small, poorly fitted or top-dose-only effect, or a change in a side signal; inactive = no such curve, though single readings can be large or run the other way; the % refers to the signal ratio;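 note: cells stimulated with carbachol in lithium chloride buffer; plate controls were DMSO basal wells for no effect and reference inhibitor wells for full effect; higher means more IMPase inhibition seen as more IP1 and lower FRET ratio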
Target sequence (P97697 whole entry, looked up): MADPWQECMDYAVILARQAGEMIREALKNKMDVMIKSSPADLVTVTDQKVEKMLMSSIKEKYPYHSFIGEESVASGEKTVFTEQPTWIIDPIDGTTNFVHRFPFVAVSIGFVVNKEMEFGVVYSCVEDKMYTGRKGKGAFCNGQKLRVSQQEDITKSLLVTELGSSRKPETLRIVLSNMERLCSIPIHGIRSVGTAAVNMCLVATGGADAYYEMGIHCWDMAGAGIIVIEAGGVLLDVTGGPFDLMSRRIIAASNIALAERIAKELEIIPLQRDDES
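Cellular IMPase inhibition is scored as a rise in cytosolic IP1, detected by competitive TR-FRET between d2-labelled IP1 and a europium anti-IP1 antibody. M1-expressing CHO cells were stimulated with carbachol for 30 min at 37C, with lithium (50 mM LiCl) present in the buffer.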
LMNA splice mod = changes lamin A minigene splicing in HeLa cells. HeLa LMNA splicing GFP/RFP minigene ratio, 48 h. Potency, µM (top dose mostly 46.1 µM), inactives show at the highest dose ratio change, negative = inhibition, most hits filed as inhibitors. actives 0.01% (n = 200,000). AID 1487; active = well fitted inhibition curve with a large enough effect in the signal ratio, with a control signal flat, not every such curve was filed as active; inconclusive = small, poorly fitted or top-dose-only effect, or effect the other way, or a change in a side signal; the % refers to the signal ratio; note: potency is the fitted concentration of half-maximal effect
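S3 HeLa cells stably expressing lamin A-EGFP splicing minigene plus DsRed2, 600 cells/well, 48 h compound exposure at 37C. Laser-scanning cytometry; analysed as GFP (500-530 nm)/RFP (575-640 nm) total intensity ratio; 0.5% DMSO vehicle.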
Starred values were filed as active, the others as inactive; u = inconclusive; x = no result shown; [ ] = dose if it differs, or a comment. The entries come from a sample that favours hits as a whole. Unless noted, % is set by controls: 0 for no effect and ±100 for the full control effect.

SMILES	PNC assembly inh	IMPase cell inh	LMNA splice mod
C=CCOc1c(Cl)cc(CNc2ccc(N(C)C)cc2)cc1OC	u	34	u
CCN(CC)S(=O)(=O)c1ccc2oc(C(=O)Nc3cc(C)ccc3OC)c(C)c2c1	x	x	-3%[46 µM]
CC1=C(C(=O)Nc2cccc(Cl)c2)C2(CCCCCC2)OC1=O	x	x	-37%[46 µM]
COc1cc(/C=C/C(=O)O)cc(S(=O)(=O)Nc2ccc3nc(SC)sc3c2)c1OC	x	x	-9%[46 µM]
N/C(=N\OC(=O)COc1ccc(Br)cc1)c1ccncc1	-102*	x	u
COc1ccc(NC(=O)C(C)N2Cc3ccccc3C2=O)cc1OC (stereo not given)	x	x	7%[46 µM]
CCOc1ccc(C(=O)Nc2ccc(C(=O)OCc3cc(=O)n4nc(CC)sc4n3)cc2)cc1	x	x	-14%[46 µM]
Cc1ccc(NC(=O)c2cc3c(=O)n(Cc4ccco4)ccc3nc2C)cc1C	x	x	-7%[46 µM]
C=C1C2(C(=O)Nc3ccc(SC(F)F)cc3)CCC(C2)C1(C)C (stereo not given)	u	-2	-17%
Cc1cc(C(=O)COC(=O)c2ccc(O)cc2)c(C)n1CC1COc2ccccc2O1 (stereo not given)	-81*	x	-9%
CCn1nc(C)c(NS(=O)(=O)c2ccc(C)cc2)c1C	-100*	5	u
CCOC(=O)c1cccc(NC(=O)c2cc(S(=O)(=O)N3CCCC3)cn2C)c1	x	x	0%[46 µM]
Cc1nnc(N2C(=O)c3oc4ccccc4c(=O)c3C2c2ccc(C(C)(C)C)cc2)s1 (stereo not given)	x	-1	x
CC(NC(=O)Cn1cnc([N+](=O)[O-])n1)c1ccccc1 (stereo not given)	22	-5	2%
Cc1cccc(NC(=O)C(=O)NCCc2csc(-c3ccc(F)cc3)n2)c1C	x	x	10%[46 µM]
CCn1c2ccccc2c2cc(N=C3SC(CC(=O)Nc4ccccc4OC)C(=O)N3C)ccc21 (stereo not given)	-15	-3	13%
COc1ccc(/C=C/C(=O)OCC(=O)Nc2ccc(Cl)c(S(=O)(=O)N(C)C)c2)cc1OC	-110*	x	-4%
COc1cccc(Cn2c(=O)cc(C)c3c(C)nn(-c4ccc(C)cc4)c32)c1	x	x	-18%[46 µM]
O=C(O)C1CCCCN1S(=O)(=O)c1ccccc1 (stereo not given)	-13	-4	0%
O=C(NNC(=O)C(O)(c1ccccc1)c1ccccc1)C1CC1	x	x	-14%[46 µM]
Cc1sc2nc(SCC(=O)N3CCCCC3)[nH]c(=O)c2c1C	-18	10	3%
CC(=O)NC(=S)Nc1sc2c(c1C#N)CCCCC2	-115*	-4	-12%
Cn1ncc(Br)c1C(=O)N/N=C/c1ccc(OS(=O)(=O)c2ccccc2)cc1	-80*	u	-1%
CCC(C(=O)NC(C)CCc1ccco1)n1nc(C)n2c(cc3occc32)c1=O (stereo not given)	-100*	-1	-10%
COc1cccc(C(=O)Nc2c(F)c(F)c(F)c(F)c2F)c1	-14	0	-6%
SMILES	PNC assembly inh	IMPase cell inh	LMNA splice mod
CCC1CN(C(=O)Nc2ccc(C)cc2)c2cc(C)ccc2O1 (stereo not given)	x	x	-4%[46 µM]
Cc1ccc(S(=O)(=O)Cc2ccc(C(=O)N3CCCCCC3)o2)cc1	-8	-9	-1%
Cc1cccc(S(=O)(=O)c2cn(C)c3cc(N4CCCCCC4)c(F)cc3c2=O)c1	x	x	-25%[46 µM]
O=C1CC(Nc2ccc(N3CCOCC3)cc2)C(=O)N1c1ccccc1 (stereo not given)	11	5	-1%
CCc1ccc(NSc2ccccc2[N+](=O)[O-])cc1	46	18	u
Clc1ccccc1Cc1cn2cc(-c3ccccc3)nc2s1	x	-1	x
CCOc1ccc(C(=O)Nc2ccc3c(c2)OCCO3)cc1Br	x	-6	x
COc1ccc(NC(=O)c2cc(C3CC3)nc3c2c(C)nn3-c2ccc(C)cc2)cc1OC	x	x	2%[46 µM]
CCOC(=O)C1=C(N)OC2=C(C(=O)CCC2)C1c1cccnc1 (stereo not given)	-120*	-4	0%
CCOc1ccc(CNC(=S)N/N=C\c2ccc([N+](=O)[O-])cc2)cc1	-92*	0	-8%
O=S(=O)(CC12C3C4C5C1C2C(Br)(C43)C51OCCO1)c1ccccc1 (stereo not given)	5	x	x
CCc1ccc(CNC(=O)c2cnc3sc(N4CCOCC4)nn3c2=O)cc1	x	x	8%[46 µM]
CCOC(=O)c1c(C)nc2ccc(Cl)cc2c1-c1ccccc1	-14	x	16%
CCC(C)(C(=O)NC1CCCCC1)N(C(=O)c1ccccn1)c1ccccc1 (stereo not given)	30	-1	14%
O=C(/C=C/c1ccccc1Cl)N(Cc1ccccc1)C1CCS(=O)(=O)C1 (stereo not given)	-21	-2	-8%
COCC(=O)NC1CCN(S(=O)(=O)c2ccc(C(=O)O)cc2)CC1	-122*	5	-3%
COc1ccc(NC(=O)N2CCN(S(=O)(=O)c3ccc4c(ccn4C)c3)CC2)c(OC)c1	x	x	11%[46 µM]
Cc1csc(NC(=O)C(CC(C)C)NS(=O)(=O)c2ccc3c(c2)oc(=O)n3C)n1 (stereo not given)	-82*	-2	6%
CCOc1cccc(=O)c2c(C)n(Cc3ccccc3)c(C)c12	x	x	19%[46 µM]
Cc1cc(Cl)cc(Br)c1OCCCN1C(=O)NC(C)(C)C1=O	-80*	2	-4%
Cc1ccc(-c2cn(-c3ccccc3)c(SCC(=O)NC3CCS(=O)(=O)C3)n2)cc1C (stereo not given)	-83*	x	20%
Cc1cc(C)c2c(c1)[C@@H]1C=CC[C@@H]1[C@H](c1ccc(S(=O)(=O)N3CCOCC3)cc1)N2	-81*	x	u
COC1=C(N)C(=O)c2nc(-c3nc(C(=O)O)c(C)c(-c4ccc(OC)c(OC)c4O)c3N)ccc2C1=O	-115*	x	u
Cc1ccc(NC(=S)NN(C)c2cc(C)nc(C)n2)cc1	-13	x	u
O=C(Nc1ccc(Oc2ccccc2)cc1)C1CCN(S(=O)(=O)c2ccccc2)CC1	x	9	x
SMILES	PNC assembly inh	IMPase cell inh	LMNA splice mod
Cc1cc([N+](=O)[O-])nn1CC(=O)N1CCc2ccccc2C1	36	-3	8%
CCOCCCNCc1ccc(OCCC(C)C)c(OC)c1	x	x	2%[46 µM]
CCc1ccc(OCC(=O)NCCN(C)C)c(Br)c1	-16	-6	21%
OC(Cn1nnc2ccccc21)Cn1c(C(F)(F)F)nc2ccccc21 (stereo not given)	u	-4	5%
Cc1ccc(C(=O)OCC(=O)Nc2ccc3c(c2)OCO3)o1	-100*	-8	-3%
Cc1cc(OCC(=O)C(C)(C)C)c2c(C)c(C)c(=O)oc2c1	-100*	5	u
Cc1ccc(-c2nc3cccnc3s2)cc1NS(=O)(=O)c1ccc2c(c1)OCCO2	-108*	-15	-24%
CCOC(=O)c1ccccc1NC(=O)CSc1ncc(CO)n1Cc1ccc(C)cc1	x	x	7%[46 µM]
CCOCCCNC(=O)C(NC(=O)c1ccc(=O)[nH]c1)c1ccccc1 (stereo not given)	18	1	13%
COc1ccc(NC(=O)Cn2nnc(-c3ccccc3NC(=O)C3CC3)n2)cc1	-104*	17	-10%
COc1cccc(CNC(=O)c2cc3oc4ccccc4c3n2C)c1OC	-106*	-1	u
COc1ccc2c(c1)-c1nc(NC(=O)c3cc(OC)c(OC)c(OC)c3)sc1CC2	x	-4	x
Cc1ccc(C(C)C)c(OCC(=O)Nc2ccc(C(=O)OC3CCCCC3)cc2)c1	x	-10	x
Cc1ccc(C)c2c(SC(C)C(=O)NCc3ccco3)nc(-c3ccccc3)nc12 (stereo not given)	-100*	-12	-3%
CCOC(=O)C(C(=O)NCCCN1CCOCC1)C1CCCCC1 (stereo not given)	-100*	9	7%
